Assay in all cases: DAPPL (digital affinity profiling via proximity ligation, sequencing); 10 mM Tris-HCl pH 7.5, 50 mM NaCl, 1 mM DTT, 4% glycerol, room temperature, 30 min; GST-TFs on glutathione beads, 16-mer random dsDNA library, 0.1% formaldehyde crosslink after washing; high values mean tight binding
For one experiment, the target named is T1, FEV (Homo sapiens, UniProt Q99581 1-238).
T1 sequence: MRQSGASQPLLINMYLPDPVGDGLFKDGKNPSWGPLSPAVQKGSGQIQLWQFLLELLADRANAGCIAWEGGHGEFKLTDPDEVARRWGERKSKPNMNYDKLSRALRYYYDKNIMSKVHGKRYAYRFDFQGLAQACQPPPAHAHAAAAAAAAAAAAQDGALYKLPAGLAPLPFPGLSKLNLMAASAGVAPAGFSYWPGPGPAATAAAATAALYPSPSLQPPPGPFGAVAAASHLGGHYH
Particulars: protein: recombinant; tags: N-terminal GST; dsDNA, one strand shown. An outline of the steps: (§1)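 Human transcription factors fused to GST were expressed in yeast, captured on glutathione beads, given DNA barcodes and pooled with a GST-only negative control. Pools were incubated with 200 nmole of a 16-mer random double-stranded DNA library in Tris/NaCl/DTT/glycerol buffer at room temperature for 30 min. They were then washed, crosslinked with 0.1% formaldehyde, proximity-ligated (BsaI/T4 ligase, 1 h, 37 °C), PCR-amplified and sequenced on an Illumina NextSeq500. Binding signal is each 6-mer's read frequency for a factor divided by its frequency for the GST control.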

The target in the next experiment is ETV5 (Homo sapiens, UniProt P41161 1-510). Particulars: protein: recombinant; tags: N-terminal GST; dsDNA, one strand shown. The procedure, abridged: as §1
A further experiment has as its target HSF1 (Homo sapiens, UniProt Q00613 1-529). Particulars: protein: recombinant; tags: N-terminal GST; chain copies: 3; dsDNA, one strand shown. The procedure, abridged:
as §1

The target of the next experiment is T2, SPIC (Homo sapiens, UniProt Q8N5J4 1-248).
T2 sequence: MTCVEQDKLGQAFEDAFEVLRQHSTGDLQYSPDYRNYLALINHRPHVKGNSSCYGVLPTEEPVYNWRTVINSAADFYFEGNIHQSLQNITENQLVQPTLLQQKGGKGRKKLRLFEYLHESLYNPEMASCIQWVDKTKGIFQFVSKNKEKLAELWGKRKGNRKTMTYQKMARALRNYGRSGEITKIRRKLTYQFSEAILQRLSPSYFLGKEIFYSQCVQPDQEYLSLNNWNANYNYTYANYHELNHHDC
Particulars: protein: recombinant; tags: N-terminal GST; dsDNA, one strand shown. An outline of the steps: as §1

A further experiment has as its target ELF4 (Homo sapiens, UniProt Q99607 1-663). Particulars: protein: recombinant; tags: N-terminal GST; dsDNA, one strand shown. An outline of the steps:
as §1

A further experiment concerns the target T3, ELK4 (Homo sapiens, UniProt P28324-2 1-405).
T3 sequence: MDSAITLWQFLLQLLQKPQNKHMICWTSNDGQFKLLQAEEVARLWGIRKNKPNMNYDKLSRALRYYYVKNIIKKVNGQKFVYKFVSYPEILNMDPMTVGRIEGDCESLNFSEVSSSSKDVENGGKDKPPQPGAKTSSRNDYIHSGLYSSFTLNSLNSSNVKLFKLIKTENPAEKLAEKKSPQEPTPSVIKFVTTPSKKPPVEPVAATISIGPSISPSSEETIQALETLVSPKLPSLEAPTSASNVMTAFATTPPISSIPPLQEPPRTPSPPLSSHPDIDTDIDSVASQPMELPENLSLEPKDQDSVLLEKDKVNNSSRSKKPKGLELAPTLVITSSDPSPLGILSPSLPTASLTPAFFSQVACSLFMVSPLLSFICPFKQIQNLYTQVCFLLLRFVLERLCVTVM
Particulars: protein: recombinant; tags: N-terminal GST; dsDNA, one strand shown. An outline of the steps: as §1

In another experiment the target is T4, ETV2 (Homo sapiens, UniProt O00321 1-342).
T4 sequence: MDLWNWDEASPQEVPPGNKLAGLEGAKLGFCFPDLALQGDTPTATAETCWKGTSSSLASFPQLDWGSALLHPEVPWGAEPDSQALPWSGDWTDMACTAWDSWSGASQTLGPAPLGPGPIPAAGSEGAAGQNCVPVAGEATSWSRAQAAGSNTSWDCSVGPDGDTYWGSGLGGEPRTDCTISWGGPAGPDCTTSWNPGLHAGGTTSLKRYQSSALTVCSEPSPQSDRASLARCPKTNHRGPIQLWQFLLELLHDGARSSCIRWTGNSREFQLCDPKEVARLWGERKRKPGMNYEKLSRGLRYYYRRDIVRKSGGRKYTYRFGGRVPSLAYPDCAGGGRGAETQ
Particulars: protein: recombinant; tags: N-terminal GST; dsDNA, one strand shown. An outline of the steps:
as §1

In another experiment the target is T5, ELF3 (Homo sapiens, UniProt P78545 1-371).
T5 sequence: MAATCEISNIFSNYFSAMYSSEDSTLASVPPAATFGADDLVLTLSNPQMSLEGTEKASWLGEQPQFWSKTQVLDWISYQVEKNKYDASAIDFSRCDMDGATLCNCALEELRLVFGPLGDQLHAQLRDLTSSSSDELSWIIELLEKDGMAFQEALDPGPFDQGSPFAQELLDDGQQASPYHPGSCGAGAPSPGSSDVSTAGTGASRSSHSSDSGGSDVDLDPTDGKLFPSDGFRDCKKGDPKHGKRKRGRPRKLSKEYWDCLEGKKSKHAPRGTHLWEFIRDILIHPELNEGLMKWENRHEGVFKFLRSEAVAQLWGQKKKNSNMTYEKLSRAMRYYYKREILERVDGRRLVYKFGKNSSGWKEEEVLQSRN
Particulars: protein: recombinant; tags: N-terminal GST; dsDNA, one strand shown. An outline of the steps: as §1

The target in the next experiment is CRX (Homo sapiens, UniProt O43186 1-299). Particulars: protein: recombinant; tags: N-terminal GST; dsDNA, one strand shown. The procedure, abridged: as §1
For a further experiment, the target named is ETV1 (Homo sapiens, UniProt P50549 1-477). Particulars: protein: recombinant; tags: N-terminal GST; dsDNA, one strand shown. An outline of the steps:
as §1

In the next experiment the target is T6, ERF (Homo sapiens, UniProt P50548 1-548).
T6 sequence: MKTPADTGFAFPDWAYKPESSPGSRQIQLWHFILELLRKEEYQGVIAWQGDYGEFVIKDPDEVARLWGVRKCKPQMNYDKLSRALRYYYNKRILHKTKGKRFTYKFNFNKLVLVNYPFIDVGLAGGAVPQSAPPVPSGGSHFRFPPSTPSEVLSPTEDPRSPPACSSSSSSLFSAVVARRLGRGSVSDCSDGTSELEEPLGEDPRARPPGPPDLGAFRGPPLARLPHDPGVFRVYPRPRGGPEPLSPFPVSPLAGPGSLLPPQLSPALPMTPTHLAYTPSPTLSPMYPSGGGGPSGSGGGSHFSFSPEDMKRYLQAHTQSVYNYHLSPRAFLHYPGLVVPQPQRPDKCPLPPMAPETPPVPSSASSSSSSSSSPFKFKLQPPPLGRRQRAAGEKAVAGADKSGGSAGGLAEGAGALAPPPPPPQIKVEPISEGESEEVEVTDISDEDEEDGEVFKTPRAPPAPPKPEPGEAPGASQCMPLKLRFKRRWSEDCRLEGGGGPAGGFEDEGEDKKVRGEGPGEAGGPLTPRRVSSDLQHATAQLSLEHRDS
Particulars: protein: recombinant; tags: N-terminal GST; dsDNA, one strand shown. The procedure, abridged:
as §1

The target of another experiment is T7, ETV3L (Homo sapiens, UniProt Q6ZN32 1-361).
T7 sequence: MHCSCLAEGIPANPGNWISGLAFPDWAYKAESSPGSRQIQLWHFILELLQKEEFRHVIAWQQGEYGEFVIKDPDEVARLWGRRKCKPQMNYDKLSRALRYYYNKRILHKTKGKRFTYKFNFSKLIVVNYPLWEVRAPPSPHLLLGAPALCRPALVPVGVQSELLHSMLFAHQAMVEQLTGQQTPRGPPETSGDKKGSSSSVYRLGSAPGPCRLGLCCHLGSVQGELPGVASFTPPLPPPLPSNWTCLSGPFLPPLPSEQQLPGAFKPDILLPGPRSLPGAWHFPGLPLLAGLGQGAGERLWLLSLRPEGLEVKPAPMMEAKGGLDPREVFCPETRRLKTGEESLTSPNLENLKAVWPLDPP
Particulars: protein: recombinant; tags: N-terminal GST; dsDNA, one strand shown. An outline of the steps: as §1

The next experiment deals with T8, ETS2 (Homo sapiens, UniProt P15036 1-469).
T8 sequence: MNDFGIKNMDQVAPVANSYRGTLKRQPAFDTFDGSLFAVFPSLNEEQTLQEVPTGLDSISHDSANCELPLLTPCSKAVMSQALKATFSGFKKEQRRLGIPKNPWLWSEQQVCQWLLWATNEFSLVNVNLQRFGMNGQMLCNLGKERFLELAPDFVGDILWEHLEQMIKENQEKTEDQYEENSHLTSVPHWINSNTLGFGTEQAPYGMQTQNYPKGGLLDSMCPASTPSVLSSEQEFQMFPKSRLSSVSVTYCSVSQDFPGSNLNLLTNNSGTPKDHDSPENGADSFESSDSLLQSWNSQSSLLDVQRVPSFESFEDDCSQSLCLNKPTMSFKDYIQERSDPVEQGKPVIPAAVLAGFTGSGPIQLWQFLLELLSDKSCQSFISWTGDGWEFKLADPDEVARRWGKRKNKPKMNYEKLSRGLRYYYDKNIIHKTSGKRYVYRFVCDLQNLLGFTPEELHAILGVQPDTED
Particulars: protein: recombinant; tags: N-terminal GST; dsDNA, one strand shown. The procedure, abridged: as §1

A further experiment has as its target T9, SPDEF (Homo sapiens, UniProt O95238 1-335).
T9 sequence: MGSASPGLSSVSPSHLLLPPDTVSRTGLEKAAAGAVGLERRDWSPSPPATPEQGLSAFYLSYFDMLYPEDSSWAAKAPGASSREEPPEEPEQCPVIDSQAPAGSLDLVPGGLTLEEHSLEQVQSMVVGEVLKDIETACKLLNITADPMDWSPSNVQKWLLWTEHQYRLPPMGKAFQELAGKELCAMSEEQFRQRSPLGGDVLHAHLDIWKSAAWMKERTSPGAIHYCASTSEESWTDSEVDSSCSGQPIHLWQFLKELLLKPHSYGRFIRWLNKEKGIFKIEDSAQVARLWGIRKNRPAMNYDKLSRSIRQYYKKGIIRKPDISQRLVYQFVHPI
Particulars: protein: recombinant; tags: N-terminal GST; dsDNA, one strand shown. The procedure, abridged: as §1

For a further experiment, the target named is T10, ETV7 (Homo sapiens, UniProt Q9Y603 1-341).
T10 sequence: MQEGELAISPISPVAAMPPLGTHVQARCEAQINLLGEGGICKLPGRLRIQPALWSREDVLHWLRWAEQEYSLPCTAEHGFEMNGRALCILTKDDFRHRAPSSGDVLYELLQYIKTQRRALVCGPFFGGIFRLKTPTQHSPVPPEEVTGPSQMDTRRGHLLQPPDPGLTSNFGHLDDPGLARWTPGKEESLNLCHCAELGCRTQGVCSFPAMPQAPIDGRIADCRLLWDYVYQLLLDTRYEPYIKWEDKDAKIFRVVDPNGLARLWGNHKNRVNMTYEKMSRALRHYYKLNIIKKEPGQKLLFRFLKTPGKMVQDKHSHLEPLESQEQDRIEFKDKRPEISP
Particulars: protein: recombinant; tags: N-terminal GST; dsDNA, one strand shown. An outline of the steps:
as §1

The target of another experiment is T11, ELF5 (Homo sapiens, UniProt Q9UKW6-2 1-255).
T11 sequence: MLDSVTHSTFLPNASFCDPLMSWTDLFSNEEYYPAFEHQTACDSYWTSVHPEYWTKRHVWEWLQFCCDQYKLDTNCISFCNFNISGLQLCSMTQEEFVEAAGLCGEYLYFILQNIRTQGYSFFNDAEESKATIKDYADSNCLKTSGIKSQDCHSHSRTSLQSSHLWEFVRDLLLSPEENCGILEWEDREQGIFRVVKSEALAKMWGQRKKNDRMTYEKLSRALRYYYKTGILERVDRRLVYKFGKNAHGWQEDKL
Particulars: protein: recombinant; tags: N-terminal GST; dsDNA, one strand shown. An outline of the steps:
as §1

In the next experiment the target is T12, ETV3 (Homo sapiens, UniProt P41162-2 1-143).
T12 sequence: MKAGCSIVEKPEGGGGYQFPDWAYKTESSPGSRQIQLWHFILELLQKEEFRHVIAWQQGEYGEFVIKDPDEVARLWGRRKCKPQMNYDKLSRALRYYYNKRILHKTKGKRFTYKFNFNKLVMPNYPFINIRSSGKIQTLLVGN
Particulars: protein: recombinant; tags: N-terminal GST; dsDNA, one strand shown. The procedure, abridged: as §1

For another experiment, the target named is ETV6 (Homo sapiens, UniProt P41212 1-452). Particulars: protein: recombinant; tags: N-terminal GST; dsDNA, one strand shown. The procedure, abridged:
as §1

Chain of ETV6 (P41212 whole entry): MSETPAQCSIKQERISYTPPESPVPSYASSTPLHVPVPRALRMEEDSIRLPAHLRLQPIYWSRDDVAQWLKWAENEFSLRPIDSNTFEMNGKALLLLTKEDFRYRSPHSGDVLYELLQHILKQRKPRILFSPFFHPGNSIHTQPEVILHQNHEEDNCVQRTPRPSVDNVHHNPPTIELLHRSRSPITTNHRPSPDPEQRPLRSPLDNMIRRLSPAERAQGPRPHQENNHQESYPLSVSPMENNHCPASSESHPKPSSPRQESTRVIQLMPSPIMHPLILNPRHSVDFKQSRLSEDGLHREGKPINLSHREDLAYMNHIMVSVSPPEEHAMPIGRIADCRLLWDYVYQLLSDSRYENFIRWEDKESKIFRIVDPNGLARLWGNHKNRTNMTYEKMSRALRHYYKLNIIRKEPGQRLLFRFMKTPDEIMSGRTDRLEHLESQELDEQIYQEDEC
Chain of ETV5 (P41161 whole entry): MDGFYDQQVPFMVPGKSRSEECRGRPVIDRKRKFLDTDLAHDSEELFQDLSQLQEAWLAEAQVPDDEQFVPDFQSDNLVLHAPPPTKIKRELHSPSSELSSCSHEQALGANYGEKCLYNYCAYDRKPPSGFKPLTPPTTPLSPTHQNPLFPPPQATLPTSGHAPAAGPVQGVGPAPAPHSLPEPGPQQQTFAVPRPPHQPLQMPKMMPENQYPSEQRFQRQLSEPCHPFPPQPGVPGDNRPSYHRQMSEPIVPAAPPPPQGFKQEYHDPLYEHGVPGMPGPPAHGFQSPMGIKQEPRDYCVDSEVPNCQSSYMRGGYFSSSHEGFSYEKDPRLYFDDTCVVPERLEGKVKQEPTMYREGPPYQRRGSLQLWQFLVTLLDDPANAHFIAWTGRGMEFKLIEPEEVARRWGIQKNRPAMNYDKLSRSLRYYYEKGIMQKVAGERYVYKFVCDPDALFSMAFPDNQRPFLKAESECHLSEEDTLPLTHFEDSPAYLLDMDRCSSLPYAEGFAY
Chain of HSF1 (Q00613 whole entry): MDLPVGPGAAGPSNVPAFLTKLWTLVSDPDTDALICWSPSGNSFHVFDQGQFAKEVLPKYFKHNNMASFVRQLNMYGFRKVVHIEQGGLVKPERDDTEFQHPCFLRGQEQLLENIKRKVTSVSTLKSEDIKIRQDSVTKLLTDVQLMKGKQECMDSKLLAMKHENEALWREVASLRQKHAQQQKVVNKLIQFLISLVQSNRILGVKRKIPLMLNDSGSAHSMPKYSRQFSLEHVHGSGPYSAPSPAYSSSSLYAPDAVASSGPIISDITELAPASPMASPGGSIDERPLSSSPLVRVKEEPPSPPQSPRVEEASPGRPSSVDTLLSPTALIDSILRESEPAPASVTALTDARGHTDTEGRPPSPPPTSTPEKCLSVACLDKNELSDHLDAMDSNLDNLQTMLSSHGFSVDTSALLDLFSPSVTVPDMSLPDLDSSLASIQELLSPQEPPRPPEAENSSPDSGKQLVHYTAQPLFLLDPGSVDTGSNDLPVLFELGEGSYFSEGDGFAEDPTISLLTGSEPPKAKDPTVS
Chain of CRX (O43186 whole entry): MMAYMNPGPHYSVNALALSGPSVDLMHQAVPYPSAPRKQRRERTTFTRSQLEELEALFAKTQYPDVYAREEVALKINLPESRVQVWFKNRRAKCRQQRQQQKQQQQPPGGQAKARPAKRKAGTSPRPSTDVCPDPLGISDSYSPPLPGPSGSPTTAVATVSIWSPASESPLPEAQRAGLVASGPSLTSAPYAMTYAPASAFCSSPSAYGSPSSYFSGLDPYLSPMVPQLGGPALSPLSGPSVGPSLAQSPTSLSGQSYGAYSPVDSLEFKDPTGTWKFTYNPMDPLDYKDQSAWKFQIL
Chain of ETV1 (P50549 whole entry): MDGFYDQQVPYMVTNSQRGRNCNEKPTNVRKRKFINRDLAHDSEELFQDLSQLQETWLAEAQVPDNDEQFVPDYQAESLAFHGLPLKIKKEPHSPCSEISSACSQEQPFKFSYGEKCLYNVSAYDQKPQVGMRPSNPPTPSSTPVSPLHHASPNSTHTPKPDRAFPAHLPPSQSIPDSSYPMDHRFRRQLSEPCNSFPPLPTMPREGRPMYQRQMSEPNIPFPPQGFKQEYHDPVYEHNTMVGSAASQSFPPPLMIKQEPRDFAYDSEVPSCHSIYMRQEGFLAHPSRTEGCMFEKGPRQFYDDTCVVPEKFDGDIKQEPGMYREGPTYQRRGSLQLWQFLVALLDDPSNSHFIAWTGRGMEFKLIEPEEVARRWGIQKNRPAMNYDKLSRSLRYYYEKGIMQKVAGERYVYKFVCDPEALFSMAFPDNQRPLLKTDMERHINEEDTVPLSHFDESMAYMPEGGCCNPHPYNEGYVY
Chain of ELF4 (Q99607 whole entry): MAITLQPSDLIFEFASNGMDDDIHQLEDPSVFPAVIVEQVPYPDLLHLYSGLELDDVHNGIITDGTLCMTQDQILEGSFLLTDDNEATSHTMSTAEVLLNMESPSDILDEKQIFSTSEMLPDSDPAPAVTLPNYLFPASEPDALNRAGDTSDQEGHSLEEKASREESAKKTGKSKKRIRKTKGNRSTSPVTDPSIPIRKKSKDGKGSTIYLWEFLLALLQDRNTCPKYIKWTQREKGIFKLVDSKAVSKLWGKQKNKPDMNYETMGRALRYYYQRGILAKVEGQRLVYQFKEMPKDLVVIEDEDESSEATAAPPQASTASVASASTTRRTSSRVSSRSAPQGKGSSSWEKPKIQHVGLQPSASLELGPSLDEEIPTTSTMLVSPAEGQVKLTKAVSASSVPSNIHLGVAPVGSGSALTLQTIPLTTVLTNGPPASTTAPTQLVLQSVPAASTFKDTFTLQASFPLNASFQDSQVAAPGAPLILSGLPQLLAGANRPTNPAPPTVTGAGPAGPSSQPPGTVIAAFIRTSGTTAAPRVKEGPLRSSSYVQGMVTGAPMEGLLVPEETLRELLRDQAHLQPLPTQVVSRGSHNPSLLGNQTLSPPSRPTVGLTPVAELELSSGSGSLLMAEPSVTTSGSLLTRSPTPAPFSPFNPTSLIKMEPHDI

With CCTATA, the binding signal with FEV was 1.33 fold enrichment (6-mer frequency, TF over GST control); with ETV5 it was 1.31 fold enrichment (6-mer frequency, TF over GST control); with HSF1 it was 1.16 fold enrichment (6-mer frequency, TF over GST control); with SPIC, 1.35 fold enrichment (6-mer frequency, TF over GST control); in the experiment with ELF4 it was 1.29 fold enrichment (6-mer frequency, TF over GST control); with ELK4, 1.4 fold enrichment (6-mer frequency, TF over GST control). Moreover, the binding signal with ETV2 is 1.43 fold enrichment (6-mer frequency, TF over GST control); in the experiment with ELF3, 1.15 fold enrichment (6-mer frequency, TF over GST control); with CRX, 1.34 fold enrichment (6-mer frequency, TF over GST control); with ETV1 it was 1.29 fold enrichment (6-mer frequency, TF over GST control); with ERF, 1.33 fold enrichment (6-mer frequency, TF over GST control); with ETV3L it was 1.34 fold enrichment (6-mer frequency, TF over GST control). For the same sequence, the binding signal with ETS2 is 1.42 fold enrichment (6-mer frequency, TF over GST control); with SPDEF it was 1.45 fold enrichment (6-mer frequency, TF over GST control); with ETV7, 1.31 fold enrichment (6-mer frequency, TF over GST control); in the experiment with ELF5, 1.39 fold enrichment (6-mer frequency, TF over GST control); in the experiment with ETV3, 1.36 fold enrichment (6-mer frequency, TF over GST control); with ETV6, 1.39 fold enrichment (6-mer frequency, TF over GST control).

(Values after PMC7862700, “An all-to-all approach to the identification of sequence-specific readers for epigenetic DNA modifications on cytosine”.)
